# Measurements reported in ChEMBL document CHEMBL4513216, “Probing the Open Global Health Chemical Diversity Library for Multistage-Active Starting Points for Next-Generation Antimalarials” (ACS Infect Dis, 2020).
# The campaign covered roughly 69,000 compounds. About 8,600 (12%) showed an effect of 50% or more. Many of the other results were omitted from the sample, so strong results are more common in it than they were.
# Test system: Plasmodium berghei
# Experiment: Screen against P. berghei liver stage (PbLuc), transformed with Luciferase, at 10uM
# Type: functional, HepG2
# Conditions: tested at 10 uM
row,Compound,INHIBITION
1,CCCC1c2cccn2CCN1C(=O)c1cc(CC)no1 (stereo unspecified),44.1%
2,COCC1(C(=O)N[C@H]2CN(c3noc(C)n3)C[C@@H]2C2CC2)CCC1,2.79%
3,COCCN1CCC(c2nc3ccc(NC(C)C)cn3n2)CC1,19.5%
4,Cc1ccc(Cn2nc(C)c3c(C(=O)O)c(Cl)c(C)nc32)cc1,3.52%
5,O=C(c1ccsc1)N1CC[C@H]2C[C@@H](c3nnc(C4CC4)o3)O[C@@H]2C1,-1.64%
6,COc1ccccc1-c1cccc(C2CCCN(C3CCOCC3)C2)n1 (stereo unspecified),36.95%
7,Cc1nn(C)c(C)c1-c1cc(-c2cnn(C)c2C2CC2)c(C#N)c(N)n1,34.5%
8,Cc1oncc1C(=O)N[C@@H]1CN(Cc2ccoc2)C[C@@H]2CCCO[C@@H]21,43%
9,CC1CCN(C(=O)[C@@H]2C[C@H]3OCC[C@H]3N(Cc3ccoc3)C2)CC1,59%
10,CC(=O)N1CCN(CCNS(=O)(=O)c2cc(F)ccc2C)CC1,17.1%
11,CO[C@@H]1CCN(c2ncc(F)cn2)[C@@H]2CN(CC3CC3)C[C@@H]21,60.3%
12,Cc1ncc(C(=O)NC2CCc3nccn3C2)c(C(C)C)n1 (stereo unspecified),11.6%
13,Cc1cc(C)n(CCC(=O)N2CCCC(c3nc(C(C)C)no3)C2)n1 (stereo unspecified),30.8%
14,Cc1ccc(N2C[C@@H]3CN(Cc4csc(C)n4)CCO[C@@H]3C2)nn1,42.6%
15,Nc1cc(C(=O)NCC2CCN(CCc3ccccc3)C2)ccn1 (stereo unspecified),37.2%
16,Cn1ccnc1CN1CCC2(CC1)CCN(c1ccccc1)C2=O,16.6%
17,CC(CCN1CCCC1=O)NCc1cnc(C2CCC2)s1 (stereo unspecified),54.4%
18,CCC(=O)N1CCC(Cc2ccccc2-c2ccccc2F)(C(N)=O)C1 (stereo unspecified),29.2%
19,CCn1cnnc1CNc1nc(C)nc2scc(CC(C)C)c12,44.3%
20,Cn1ncc2ccc(C3CCCN(Cc4ccsc4)C3)nc21 (stereo unspecified),33.45%
21,CCNc1ncc(C(=O)NC2CCSC2)cn1 (stereo unspecified),37.7%
22,CC(C)(C)OC(=O)N1CCCc2ccc(NCc3ncc[nH]3)cc21,51.8%

row,Compound,INHIBITION
1,COC(=O)CN(C)C1CCc2ccccc21 (stereo unspecified),20.1%
2,CN1CCN(C(=O)c2nnc3ccc(Cl)cc3n2)CC1,1.04%
3,CC(C)c1nc(CN2CCCC2Cn2cccn2)no1 (stereo unspecified),19.6%
4,Cc1ccc(C(=O)N2C[C@H]3CCC[C@@]3(COCc3ccncc3)C2)cn1,43.9%
5,Cc1c(C(=O)NC2CCCOc3cc(Cl)ccc32)cnn1C (stereo unspecified),-25.8%
6,Cc1nc(N(Cc2ccncc2)CC2CCCO2)c2ccsc2n1 (stereo unspecified),40.8%
7,Cc1n[nH]c(C)c1-c1cc(-c2ccc[nH]2)nc(N)c1C#N,7.22%
8,C[C@@H]1CN(C(=O)c2cccn2C)C[C@]12CCN(c1ccsc1)C2=O,8.93%
9,CCN(CC)C1CCN(C(=O)NCc2c(C)noc2C)CC1,50.1%
10,CC(NC(=O)Cn1cccn1)c1ccc2c(c1)OCCO2 (stereo unspecified),41.5%
11,CCOC(=O)c1sc(NC(=O)C(C)C)c(C#N)c1C,38%
12,CNS(=O)(=O)c1ccc(C(=O)N2CCCC2c2ccncc2)o1 (stereo unspecified),36.1%
13,O=C(CC1CCCO1)NS(=O)(=O)Cc1cc(-c2ccccc2)no1 (stereo unspecified),25%
14,CSc1nsc(NC(=O)N(C)Cc2ccc3c(c2)OCO3)n1,-29.6%
15,Cc1cc(OC(F)F)c(C(=O)N2CC[C@H](O)C2)s1,3.58%
16,CN(CCN1CCCC1)c1nccc(N2CCN[C@H]3CS(=O)(=O)C[C@H]32)n1,45.3%
17,NC(=O)CN1CCCC(Cc2ccc(N3CCOCC3)nn2)C1 (stereo unspecified),15.9%
18,NCc1cccc(NC(=O)CCN2CCOCC2)c1,-5.1%
19,CCNC(=O)N(C)C(c1ccccc1)c1ccccn1 (stereo unspecified),-16%
20,Cc1cnc(CN(Cc2ccccc2)CC(O)c2cccs2)cn1 (stereo unspecified),-34.7%
21,O=C(O)c1cccnc1N1CCN(Cc2ccc(F)cc2)C(CCO)C1 (stereo unspecified),68.6%
22,CCn1ccnc1CN1CCN(CCOc2ccc(C#N)cc2)CC1,52.3%

row,Compound,INHIBITION
1,CS(=O)(=O)NCC1CCCN(C(=O)COCC2CC2)C1 (stereo unspecified),48.1%
2,CN(Cc1nnc2n1CCC2)C(=O)c1ccc2c(c1)CCO2,26.4%
3,CN(C)C(=O)CN1CCc2onc(-c3ccccc3F)c2C1,-17.8%
4,Cc1cc(CN2CCN(C(=O)NC(C)Cn3cccn3)CC2)no1 (stereo unspecified),-17.78%
5,N#Cc1ccc(NC(=O)N2CCCCC2CN2CCCC2=O)cc1 (stereo unspecified),44.9%
6,CCSc1ccc(C(=O)N2CCC3(CCC(=O)N(C)C3)CC2)s1,20.3%
7,Cc1ccc2c(n1)N(Cc1cccnc1)CCN(C1CCOCC1)C2,64.9%
8,Cc1ccsc1CN(CCN(C)C)C(=O)C1=NNC(=O)CC1,67.2%
9,Cc1nc(NC2CCS(=O)(=O)CC2)cc(C2CCCNC2)n1 (stereo unspecified),62.2%
10,COCc1cncc2c1CCN(Cc1cccnc1)C2,24.8%
11,Cc1cccc(S(=O)(=O)N2C[C@@H]3C[C@H](C(=O)N(C)C)[C@H](C2)O3)c1,42.3%
12,COc1ccc(-c2nnc([C@H]3CCN(C4CCC4)C3)o2)cc1,57.8%
13,Cc1ncc(CN2CCCN(Cc3noc(C4CC4)n3)CC2)s1,-36.1%
14,CCN(Cc1nc(-c2ccco2)no1)Cc1cccc2c1OCO2,55%
15,CC(C)(C)c1nccc(N2CCCCC2CNS(C)(=O)=O)n1 (stereo unspecified),16.6%
16,CS(=O)(=O)N1CC2(CCN(CC3CC3)C2)Cc2ccccc21 (stereo unspecified),21.7%
17,CN(C)[C@@H]1CCN(C(=O)C2CCOCC2)[C@H]1Cc1ccncc1,0.804%
18,CC(C)[C@]1(O)CN(C(=O)CNC(N)=O)C[C@H]1C,39.9%
19,CCN(CC)C(=O)c1ccn(COc2ccc(F)cc2)n1,1.04%
20,O=S(=O)(Cc1ccc(Br)cc1)NCCO,28.5%
21,O=C(NC1CC1)c1nnn(-c2cccc(C(F)(F)F)c2)c1C1CC1,18.6%
22,CC(Cn1ccnc1)NC(=O)N1CCN(Cc2ccsc2)CC1 (stereo unspecified),31.9%

row,Compound,INHIBITION
1,Cc1nc(-c2cc(C(=O)N3CCN(C)CC3)c3ccccn23)cn1C,52.3%
2,COc1cccc(CNCCc2cc(F)cc3c2OCOC3)c1OC,30%
3,CCCc1nc(CN(CCO)Cc2cc(Br)ccc2F)no1,39.4%
4,CCS(=O)(=O)N1CCC(c2nn(CCN(C)C)c3ncccc23)C1 (stereo unspecified),9.63%
5,Cc1n[nH]c(C(=O)NCc2ccnc(OCC(F)(F)F)c2)c1Br,81.5%
6,CN(C)C(=O)c1cnc2n1CCN(Cc1ccccc1)C2,9.67%
7,CC(C)CCNC(=O)c1ccc(-n2cnc3ccccc3c2=O)cc1,26.8%
8,CCS(=O)(=O)NCc1cccnc1N1CCCC(O)C1 (stereo unspecified),89.1%
9,COCCC(=O)N1CCOCC2(CCN(Cc3cccs3)C2)C1 (stereo unspecified),-5.31%
10,CN(CC(=O)N1CCC(Oc2ccc(C(F)(F)F)cn2)CC1)S(C)(=O)=O,-20.5%
11,CN(C)C(=O)CNC(=O)c1ccc2ccc(N(C)CC3CC3)n2c1,26%
12,COc1cc(C)c2c(c1C)C[C@@H](C(C)C(=O)O)CC2 (stereo partly specified),10.1%
13,COc1ccc(N2CCNC(C(N)=O)C2)cc1 (stereo unspecified),7.19%
14,CCC(C)c1ccc(NC(=O)C2CCN(C(=O)COC)CC2)cc1 (stereo unspecified),16.6%
15,CCS(=O)(=O)N1CCc2nc(N3CCCC3)nc(N(C)C)c2CC1,23.1%
16,CCS(=O)(=O)N(C)C1CCN(C(=O)c2cccc(Cl)c2)CC1,61.8%
17,Nc1cc2c(nn1)CCN(C(=O)CCCC1CCCCC1)C2,70.8%
18,CN(C)CCN(Cc1ccc(C(F)(F)F)cc1)C(=O)c1cc[nH]n1,63.3%
19,CC(C)(CN1CCCC1)CN1CCC(Cn2cc(C3CC3)nn2)CC1,41.2%
20,O=C(NCCN1CCCC1)c1nc2c(o1)CN(C(=O)c1cccnc1)C2,-42.8%
21,COc1ccc(CN2CCC3(CC2)CN(c2ccccn2)CCO3)cc1,26.4%
22,CO[C@H]1CN(C(=O)c2nc(-c3ccccc3)[nH]c2C)CC[C@H]1N,5.78%

row,Compound,INHIBITION
1,COc1nn(C)c2c1CCCN(C(=O)c1ccccc1F)C2,3.25%
2,CCN1CCc2[nH]cnc2C12CCN(C(=O)CCc1cccs1)CC2,26%
3,O=C(c1ccc(Cl)cc1)N1CCn2c(nn(-c3ccc(Cl)cc3)c2=O)C1,35%
4,CN(C)CCN1CCO[C@@H]2CN(C(=O)Cc3ccsc3)CC[C@@H]2C1,51.2%
5,C[C@@H](CO)NC(=O)c1ccc2nc(NS(C)(=O)=O)sc2c1,54.2%
6,O=C1[C@H]2CN(Cc3cccs3)C[C@H]2CN1c1ccsc1,14.8%
7,CC(=O)N1CCC(c2nnc3ccc(C(=O)NCCN(C)C)cn23)C1 (stereo unspecified),59.3%
8,CC(=O)N[C@@H]1CN(S(=O)(=O)Cc2ccccc2)C[C@H]1C(C)C,41.6%
9,CN(C)C(=O)CN1CCCCC1c1nc(N)ncc1-c1cccc(F)c1 (stereo unspecified),39.8%
10,Cc1nc(C)n(CC2CCCN(CCC(=O)NC3CCCC3)C2)n1 (stereo unspecified),-8.11%
11,CC1CN(C)CCN1C(=O)c1cccn1Cc1cccnc1 (stereo unspecified),17.9%
12,Cc1nc(CN2C[C@@H]3CN(C(=O)c4cccn4C)C[C@@H]3C2)cs1,16.1%
13,O=C(Cc1ccccc1)C1CCCN(Cc2cncn2C2CCCC2)C1 (stereo unspecified),69%
14,COc1c(C)cc(CNCc2ccnc(N3CCOCC3)c2)cc1C,28.8%
15,Cc1[nH]c2cc(C3CCN(C(=O)c4ccccn4)CC3)nn2c(=O)c1C,29.55%
16,Cc1ncccc1NC(=O)[C@H]1C[C@@H]2CCN(Cc3ccsc3)C[C@H]2O1,75.4%
17,O=C1COC2(CCN(Cc3nccs3)CC2)CN1c1ccccc1,35.6%
18,COc1ccc(C(C)NCc2nnc(C)s2)cc1F (stereo unspecified),39.4%
